These results are taken from PubChem BioAssay (Tox21).

Each structure is given as a SMILES string. Records with an inconclusive call do not appear. The source made the active and inactive calls. Calls come from the whole dose curve; as a rule, active = well fitted curve in the direction sought with a large enough effect in the repeat runs; inconclusive = weak or mixed curves; inactive = no such curve, though single readings can be large; an effect the other way counts as inactive or inconclusive.
% is set by controls: 0 for no effect and ±100 for the full control effect.

One test can be described thus: qHTS assay to identify small molecule antagonists of the TGF-beta/Smad signaling pathway - cell viability counter screen (AID 1346824). Note: nearly all actives have a fitted effect of over 50% in size. Particulars: SBE-bla HEK293T viability, CellTiter-Glo luminescence; series mostly up to 76.8 µM; viability change, negative = cytotoxic: at the top concentration. In short, it runs like this: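 SBE-bla HEK 293T cells, incubated overnight, then compound plus 0.25 ng/mL TGF-beta1 (stock added) for 5 hr at 37 C. Viability was read in the same wells by CellTiter-Glo luminescence after 30 min at room temperature.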
In general terms: Quantitative high-throughput screening tests each substance at several concentrations.
Turning to `OCCCO`, the “viability change, negative = cytotoxic” value is -11.5% (inactive). As to `CC/C=C/CCO`, the “viability change, negative = cytotoxic” value is 1.19% (inactive). Still for that read-out and setting: to `COc1cccc([C@H](O)C2CCN(CCc3ccc(F)cc3)CC2)c1OC` belongs 5.08% (inactive); to `C[C@]12CCC(=O)C=C1[C@@H]1C[C@@H]1[C@H]1[C@@H]3[C@@H]4C[C@@H]4[C@@]4(CCC(=O)O4)[C@@]3(C)CC[C@@H]12`, -12.9% [at 35.3 µM] (inactive); to `COc1ccc(C(=O)Nc2ccccc2)cc1[N+](=O)[O-]`, -11% (inactive). Same read-out and setting: to `O=C(Cl)c1cc(Cl)cc(Cl)c1` belongs -3.42% (inactive).

As for `O=C(Nc1ccc2c(c1)Cc1ccccc1-2)C(F)(F)F`, the “viability change, negative = cytotoxic” value was -0.795% (inactive). As to `O=c1[nH]nc(-c2ccc([N+](=O)[O-])o2)o1`, the “viability change, negative = cytotoxic” value was -12.1% (inactive). Turning to `COc1ccnc2c1CCCCC2S(=O)c1nc2ccccc2[nH]1` (stereo not given), the “viability change, negative = cytotoxic” value was -4.76% [at 35.3 µM] (inactive). The same measure, in the same setting: under `CCOCCn1c(N2CCCN(C)CC2)nc2ccccc21` stands -2.2% [at 35.3 µM] (inactive); under `CC1=C(C)C(=O)C(CCCCC#CCCCC#CCO)=C(C)C1=O`, -16.4% [at 35.3 µM] (inactive). For `C(/C=C/C=C/Nc1ccccc1)=Nc1ccccc1`, the “viability change, negative = cytotoxic” value was -11.2% (inactive).

The next test is described as follows: qHTS assay to identify small molecule agonists of the TGF-beta/Smad signaling pathway - cell viability counter screen (AID 1346829). Note: top concentration of the series differs between compounds; nearly all actives have a fitted effect of over 45% in size. Particulars: SBE-bla HEK293T viability, CellTiter-Glo luminescence, 5 h; series mostly up to 76.8 µM; activity change, negative = cytotoxicity: at the top concentration. In outline:
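HEK 293T SBE-bla line, 5 hr compound exposure at 37 C, multiplexed CellTiter-Glo viability read by luminescence.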
`CO[C@@H]1[C@@H](O[C@@H]2O[C@H](C)[C@@H](O[C@H]3C[C@@](C)(O)[C@@H](O)[C@H](C)O3)[C@H](N(C)C)[C@H]2O)[C@@H](CC=O)C[C@@H](C)[C@@H](O[C@@H]2CC[C@H](N(C)C)[C@@H](C)O2)/C=C/C=C/C[C@@H](C)OC(=O)C[C@H]1OC(C)=O`: the “activity change, negative = cytotoxicity” value was 2.48% [at 35.3 µM] (inactive). With `Oc1ccc(CCNCCCCCCNCCc2ccccc2)cc1O`, the “activity change, negative = cytotoxicity” value is 16.4% [at 35.3 µM] (inactive). Same read-out and setting: under `C=C[Si](OCC)(OCC)OCC` stands -9.55% (inactive).

Consider `O=c1c2ccccc2oc2ccccc12`, for which the “activity change, negative = cytotoxicity” value was -9.43% (inactive).

Turning to `CCCCCCCCCCCCCCCCCCCl`, the activity change, negative = cytotoxicity was 3.73% [at 6.97 µM] (inactive). Consider `CC(=O)Nc1cccc(N)c1`, for which the “activity change, negative = cytotoxicity” value was -14.6% (inactive). The same measure, in the same setting: to `Cc1ccc(NC=O)c(C)c1` belongs 0.37% (inactive); to `Clc1nc2ccccc2nc1Cl`, 1.17% (inactive).

Regarding `CC(=O)Oc1cccc2c1C(=O)c1c(OC(C)=O)cc(C(=O)O)cc1C2=O`, the “activity change, negative = cytotoxicity” value was -0.177% [at 35.3 µM] (inactive). On the same count and under the same terms, to `CC(=O)c1ccc(Cl)c(Cl)c1Cl` belongs 3.56% (inactive). Same read-out and setting: under `CCCc1nc(C)c2c(=O)[nH]c(-c3cc(S(=O)(=O)N4CCN(CC)CC4)ccc3OCC)nn12` stands 0.027% [at 35.3 µM] (inactive); under `CCCCCCCCCC(C)C=O` (stereo not given), 1.06% (inactive). Turning to `CC(C)(Cc1c[nH]c2ccccc12)NCC(O)COc1ccccc1C#N` (stereo not given), the “activity change, negative = cytotoxicity” value is -11.9% [at 35.3 µM] (inactive).

Regarding `Cc1nc2sccn2c(=O)c1CCN1CCC(=C(c2ccc(F)cc2)c2ccc(F)cc2)CC1`, the “activity change, negative = cytotoxicity” value was -11.5% [at 35.3 µM] (inactive).

Take `O=C(c1ccco1)N1CCNCC1`: the “activity change, negative = cytotoxicity” value is -4.4% [at 35.3 µM] (inactive). Same read-out and setting: to `CC(COc1ccccc1)NC(C)C(O)c1ccc(O)cc1` (stereo not given) belongs 9.55% [at 35.3 µM] (inactive); to `CCc1cnc(C(=O)O)c(C(=O)O)c1`, 12.8% (inactive).

In the case of `O=S(=O)(O)c1cc(Cl)c(Cl)cc1Cl`, the “activity change, negative = cytotoxicity” value was -10.2% (inactive). On the same count and under the same terms, to `O=C(N[C@@H](Cc1ccccc1)[C@@H](O)C(=O)N1C[C@@H](O)[C@@H](O)C1)c1cc2cc(Cl)ccc2[nH]1` belongs -0.53% (inactive); to `CCC(CC)C(=O)O`, -0.705% (inactive); to `CC[C@H](NC(C)C)[C@H](O)c1ccc(O)c2[nH]c(=O)ccc12`, -16.6% [at 35.3 µM] (inactive). As to `CCCCCCC/C=C/C=O`, the “activity change, negative = cytotoxicity” value was -0.0675% (inactive). Turning to `CC/C=C/CCO`, the “activity change, negative = cytotoxicity” value is 8.83% (inactive). The same measure, in the same setting: to `COc1cccc([C@H](O)C2CCN(CCc3ccc(F)cc3)CC2)c1OC` belongs 9.96% (inactive). Take `N#Cc1ccc(CC(=O)c2cccc(C(F)(F)F)c2)cc1`: the “activity change, negative = cytotoxicity” value is -8.8% (inactive).

For `C[C@]12CCC(=O)C=C1[C@@H]1C[C@@H]1[C@H]1[C@@H]3[C@@H]4C[C@@H]4[C@@]4(CCC(=O)O4)[C@@]3(C)CC[C@@H]12`, the “activity change, negative = cytotoxicity” value was -1.99% [at 35.3 µM] (inactive).

Consider `O=C(Cl)c1cc(Cl)cc(Cl)c1`, for which the “activity change, negative = cytotoxicity” value was -0.994% (inactive). As to `O=c1[nH]nc(-c2ccc([N+](=O)[O-])o2)o1`, the “activity change, negative = cytotoxicity” value was -0.266% (inactive).

As for `COc1ccnc2c1CCCCC2S(=O)c1nc2ccccc2[nH]1` (stereo not given), the “activity change, negative = cytotoxicity” value was -7.74% [at 35.3 µM] (inactive). On the same count and under the same terms, under `CCOCCn1c(N2CCCN(C)CC2)nc2ccccc21` stands -16.3% [at 35.3 µM] (inactive); under `OCCOc1cccc(OCCO)c1`, -5.36% (inactive). For `CC1=C(C)C(=O)C(CCCCC#CCCCC#CCO)=C(C)C1=O`, the “activity change, negative = cytotoxicity” value is -23.7% [at 35.3 µM] (inactive).

As to `C(/C=C/C=C/Nc1ccccc1)=Nc1ccccc1`, the “activity change, negative = cytotoxicity” value was -2.19% (inactive).
